In PubChem BioAssay (NCATS):
Activity calls are given as the source filed them. A call without a number means that no potency is given here. Unless noted, calls come from the whole dose curve; as a rule, active = well fitted inhibition curve with a large enough effect; inconclusive = small, poorly fitted or top-dose-only effect; inactive = flat fitted curve, though single readings scatter.

The compounds below were run against Ubiquitin carboxyl-terminal hydrolase 1 (Homo sapiens) (UniProt O94782) (assay: Inhibitors of USP1/UAF1: Pilot qHTS (AID 504865; note: nearly all actives have a fitted effect of over 35% in size; note: potency is the fitted concentration of half-maximal effect)). Settings: purified USP1/UAF1, Ub-rhodamine cleavage fluorescence; series mostly up to 114 µM.
In short: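 Kinetic fluorescence assay: 1nM USP1/UAF1, 15 min compound preincubation, then 150nM Ub-Rho; 480/540 nm.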

Sequence of Ubiquitin carboxyl-terminal hydrolase 1 (Homo sapiens) (O94782 whole entry, looked up): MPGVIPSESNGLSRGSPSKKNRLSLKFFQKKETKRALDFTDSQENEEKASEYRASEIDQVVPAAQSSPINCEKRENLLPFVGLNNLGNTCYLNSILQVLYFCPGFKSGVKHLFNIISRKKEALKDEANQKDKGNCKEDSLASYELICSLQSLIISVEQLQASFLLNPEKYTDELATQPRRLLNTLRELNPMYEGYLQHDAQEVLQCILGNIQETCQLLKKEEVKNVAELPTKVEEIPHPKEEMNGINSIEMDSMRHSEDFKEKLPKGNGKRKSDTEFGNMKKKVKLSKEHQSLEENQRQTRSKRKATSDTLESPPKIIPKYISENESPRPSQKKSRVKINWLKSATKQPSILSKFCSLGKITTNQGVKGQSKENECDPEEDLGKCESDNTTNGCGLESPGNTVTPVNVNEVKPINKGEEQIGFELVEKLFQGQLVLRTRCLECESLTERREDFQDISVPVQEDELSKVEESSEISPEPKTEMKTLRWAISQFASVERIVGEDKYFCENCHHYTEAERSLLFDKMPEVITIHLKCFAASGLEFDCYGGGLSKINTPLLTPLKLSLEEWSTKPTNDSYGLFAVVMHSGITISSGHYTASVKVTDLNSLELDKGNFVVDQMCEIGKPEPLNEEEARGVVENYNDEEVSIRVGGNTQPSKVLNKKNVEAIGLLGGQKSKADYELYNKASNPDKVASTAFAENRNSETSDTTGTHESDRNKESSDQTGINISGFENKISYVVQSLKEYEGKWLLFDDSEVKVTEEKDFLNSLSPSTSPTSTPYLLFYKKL

Row | Compound | Potency
1 | CC(=O)[O][Hg][c]1ccccc1 | 50.1 µM (active)
2 | CCOC(=O)c1cncn1[C@H](C)c1ccccc1 | inactive
3 | CN(C)[C@@H]1C(=O)C(C(N)=O)=C(O)[C@@]2(O)C(=O)C3=C(O)c4c(O)cccc4[C@@](C)(O)[C@H]3[C@H](O)[C@@H]12 | inactive
4 | CCCN1CCO[C@@H]2c3cc(O)ccc3OC[C@@H]21 | inactive
5 | Cc1cc(O)ccc1Cl | inactive
6 | O=C(O)C(Cl)Cl | inactive
7 | C1CCC(NC2CCCCC2)CC1 | inactive
8 | Cc1ccc(Cl)c(O)c1 | inactive
9 | O=[N+]([O-])c1ccc([As](=O)(O)O)cc1 | inactive
10 | O=C(O)COc1ccccc1 | inactive

These compounds were tested against DNA dC->dU-editing enzyme APOBEC-3G (Homo sapiens) (UniProt Q9HC16) (assay: qHTS for inhibitors of Vif-A3G interactions: Validation (AID 588379)). Settings: Vif-A3G protein interaction assay; series mostly up to 46.1 µM.
In short: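 HeLa cells stably expressing Vif and A3G-eYFP, 700 cells/well, incubated overnight at 37 deg C, then exposed to compound overnight at 37 deg C. Inhibition of Vif-mediated degradation read as increased yellow fluorescence (Ex 488/Em 500-530) by laser-scanning cytometry.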

Sequence of DNA dC->dU-editing enzyme APOBEC-3G (Homo sapiens) (Q9HC16 whole entry, looked up): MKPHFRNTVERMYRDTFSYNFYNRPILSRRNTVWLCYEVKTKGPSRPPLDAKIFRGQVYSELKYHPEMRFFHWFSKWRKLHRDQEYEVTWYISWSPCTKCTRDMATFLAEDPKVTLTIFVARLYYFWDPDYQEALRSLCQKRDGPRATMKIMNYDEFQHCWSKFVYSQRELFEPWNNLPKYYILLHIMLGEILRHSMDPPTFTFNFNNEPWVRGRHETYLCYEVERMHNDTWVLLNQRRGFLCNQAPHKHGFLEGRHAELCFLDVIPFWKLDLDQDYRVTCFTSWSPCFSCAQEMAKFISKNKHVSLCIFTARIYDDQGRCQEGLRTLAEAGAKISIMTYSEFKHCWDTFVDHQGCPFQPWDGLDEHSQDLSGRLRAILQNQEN

Row | Compound | outcome
11 | CCOC(=O)c1cncn1[C@H](C)c1ccccc1 | inactive
12 | O=c1cccc2n1CC1CNC[C@H]2C1 | inactive
13 | C[C@H]1CCCC=CC2C[C@H](O)C[C@@H]2[C@H](O)C=CC(=O)O1 (some centres undefined) | inactive
14 | CCCN1CCO[C@@H]2c3cc(O)ccc3OC[C@@H]21 | inactive
15 | COc1ccc(C(=O)c2c(C)n(CCN3CCOCC3)c3cc(I)ccc23)cc1 | inactive
16 | CCCCCC[C@H]1C(=O)O[C@H](C)[C@H](NC(=O)c2cccc(NC=O)c2O)C(=O)O[C@@H](C)[C@@H]1OC(=O)CC(C)C | inactive

What follows are compounds tested against Estrogen receptor (Homo sapiens) (UniProt P03372) (assay: qHTS assay for small molecule antagonists of estrogen receptor alpha signaling (AID 588513; active = well fitted curve in the direction sought with a large enough effect in the signal ratio, with a control signal flat, not every such curve was filed as active; inconclusive = small, poorly fitted or top-dose-only effect, or effect the other way, or a change in a side signal; inactive = no such curve, though single readings can be large or run the other way; the % refers to the signal ratio; note: potency is the fitted concentration of half-maximal effect)). Settings: ER-alpha-UAS-bla HEK293, beta-lactamase ratio, antagonist mode; series mostly up to 76.9 µM.
In short: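 Cells were plated at 5000/well and incubated 4 h at 37 C. Compounds were added as 1:2 dilution series, duplicates. 17-beta-estradiol (0.5nM final) was added for 18 h before CCF4 detection.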

Sequence of Estrogen receptor (Homo sapiens) (P03372 whole entry, looked up): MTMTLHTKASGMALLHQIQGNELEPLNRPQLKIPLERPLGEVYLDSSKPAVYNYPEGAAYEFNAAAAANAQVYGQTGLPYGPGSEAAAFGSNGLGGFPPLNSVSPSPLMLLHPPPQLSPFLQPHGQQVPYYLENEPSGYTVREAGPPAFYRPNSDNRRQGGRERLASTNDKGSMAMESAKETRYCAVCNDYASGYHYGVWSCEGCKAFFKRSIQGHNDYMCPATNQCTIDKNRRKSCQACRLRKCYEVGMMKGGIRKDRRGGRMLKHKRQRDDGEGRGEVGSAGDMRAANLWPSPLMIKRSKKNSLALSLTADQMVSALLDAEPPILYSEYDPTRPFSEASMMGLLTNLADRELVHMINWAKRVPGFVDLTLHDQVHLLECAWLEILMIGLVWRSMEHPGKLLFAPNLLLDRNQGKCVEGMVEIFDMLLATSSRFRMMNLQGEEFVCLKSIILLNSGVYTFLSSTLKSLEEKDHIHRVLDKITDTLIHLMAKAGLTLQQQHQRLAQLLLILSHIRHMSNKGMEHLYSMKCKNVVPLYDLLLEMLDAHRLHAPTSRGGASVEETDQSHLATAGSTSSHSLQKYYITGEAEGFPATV

Row | Compound | Potency
17 | CC(=O)[O][Hg][c]1ccccc1 | 2.24 µM [inconclusive] (active)
18 | O=S(=O)(c1ccc(Cl)cc1)c1ccc(Cl)cc1 | inactive
19 | C=CCC1=C(C)C(OC(=O)C2C(C=C(C)C)C2(C)C)CC1=O (centres undefined) | inactive
20 | c1cc2ccc3cccc4ccc(c1)c2c34 | inactive
21 | Nc1ccc(Sc2ccc(N)cc2)cc1 | inactive
22 | CCCCC(CC)COC(=O)c1ccccc1C(=O)OCC(CC)CCCC (centres undefined) | inactive
23 | c1ccc2occc2c1 | inactive
24 | CC(C)(O)C(=O)Nc1ccc([N+](=O)[O-])c(C(F)(F)F)c1 | inactive
25 | O=[N+]([O-])c1c(Cl)c(Cl)cc(Cl)c1Cl | inactive
26 | Cc1cc(O)ccc1Cl | inactive
27 | O=C(Nc1ccccc1-c1ccc(Cl)cc1)c1cccnc1Cl | inactive
28 | O=C(O)COc1nc(Cl)c(Cl)cc1Cl | inactive
29 | O=[N+]([O-])c1c2ccccc2cc2ccccc12 | inactive
30 | O=C(O)C(Cl)Cl | inactive
31 | C1CCC(NC2CCCCC2)CC1 | inactive
32 | OCCCBr | inactive
33 | O=S(=O)(O)C(F)(F)C(F)(F)C(F)(F)C(F)(F)F | inactive
34 | Nc1ccc(Cl)cc1 | inactive
35 | CCOCCOC(C)=O | inactive
36 | O=[N+]([O-])/N=C1\NCCN1Cc1ccc(Cl)nc1 | inactive
37 | C=CC(=O)NCNC(=O)C=C | inactive
38 | COCCOCCO | inactive
39 | O=C(O)COc1ccccc1 | inactive
